According to publication PMC7862700, “An all-to-all approach to the identification of sequence-specific readers for epigenetic DNA modifications on cytosine”:

Tests used:
Assay in all cases: DAPPL (digital affinity profiling via proximity ligation, sequencing); 10 mM Tris-HCl pH 7.5, 50 mM NaCl, 1 mM DTT, 4% glycerol, room temperature, 30 min; GST-TFs on glutathione beads, 16-mer random dsDNA library, 0.1% formaldehyde crosslink after washing; high values mean tight binding
[1] = target: T1, FEV (Homo sapiens, UniProt Q99581 1-238); settings: protein: recombinant; tags: N-terminal GST; dsDNA, one strand shown
T1 sequence: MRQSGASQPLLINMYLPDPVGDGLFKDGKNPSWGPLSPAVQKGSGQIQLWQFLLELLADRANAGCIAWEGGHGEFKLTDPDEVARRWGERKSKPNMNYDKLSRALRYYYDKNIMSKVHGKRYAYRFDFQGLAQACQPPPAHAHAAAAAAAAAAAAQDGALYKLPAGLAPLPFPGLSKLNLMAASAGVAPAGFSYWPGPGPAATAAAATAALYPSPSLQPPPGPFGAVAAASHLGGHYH
Procedure, shortened: (§1)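 After expression in yeast as GST fusions, human transcription factors were bound to glutathione beads, DNA-barcoded and mixed with a tag-only sample. The pools were incubated with 200 nmole of a 16-mer random double-stranded DNA library in Tris/NaCl/DTT/glycerol buffer (30 min, room temperature), washed and crosslinked with 0.1% formaldehyde. Proximity ligation with BsaI/T4 ligase ran for 1 h at 37 °C, before PCR amplification and sequencing on an Illumina NextSeq500. Binding signal is a hexamer's read frequency for a factor divided by its frequency for the tag-only sample.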

[2] = target: ETV5 (Homo sapiens, UniProt P41161 1-510); settings: protein: recombinant; tags: N-terminal GST; dsDNA, one strand shown
Procedure, shortened: as §1

[3] = target: HSF1 (Homo sapiens, UniProt Q00613 1-529); settings: protein: recombinant; tags: N-terminal GST; chain copies: 3; dsDNA, one strand shown
Procedure, shortened: as §1

[4] = target: T2, SPIC (Homo sapiens, UniProt Q8N5J4 1-248); settings: protein: recombinant; tags: N-terminal GST; dsDNA, one strand shown
T2 sequence: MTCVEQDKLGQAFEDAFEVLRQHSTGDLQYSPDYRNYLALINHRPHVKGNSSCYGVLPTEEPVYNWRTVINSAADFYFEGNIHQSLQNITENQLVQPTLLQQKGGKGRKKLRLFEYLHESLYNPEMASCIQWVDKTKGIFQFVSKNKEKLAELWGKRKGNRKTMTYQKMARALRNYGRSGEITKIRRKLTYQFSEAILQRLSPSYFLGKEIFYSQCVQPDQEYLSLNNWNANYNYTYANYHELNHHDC
Procedure, shortened: as §1

[5] = target: ELF4 (Homo sapiens, UniProt Q99607 1-663); settings: protein: recombinant; tags: N-terminal GST; dsDNA, one strand shown
Procedure, shortened: as §1

[6] = target: T3, ELK4 (Homo sapiens, UniProt P28324-2 1-405); settings: protein: recombinant; tags: N-terminal GST; dsDNA, one strand shown
T3 sequence: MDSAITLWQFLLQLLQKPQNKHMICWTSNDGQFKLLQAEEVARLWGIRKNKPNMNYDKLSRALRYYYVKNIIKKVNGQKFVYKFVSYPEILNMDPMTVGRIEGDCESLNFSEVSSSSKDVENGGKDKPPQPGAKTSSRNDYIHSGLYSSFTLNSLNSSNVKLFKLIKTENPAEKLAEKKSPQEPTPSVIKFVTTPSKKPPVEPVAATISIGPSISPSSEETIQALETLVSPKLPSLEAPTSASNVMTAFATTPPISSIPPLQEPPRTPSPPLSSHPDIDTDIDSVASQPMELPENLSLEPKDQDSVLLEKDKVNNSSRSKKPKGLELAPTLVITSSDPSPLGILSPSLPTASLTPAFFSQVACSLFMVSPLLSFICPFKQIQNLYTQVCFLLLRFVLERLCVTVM
Procedure, shortened: as §1

[7] = target: T4, ETV2 (Homo sapiens, UniProt O00321 1-342); settings: protein: recombinant; tags: N-terminal GST; dsDNA, one strand shown
T4 sequence: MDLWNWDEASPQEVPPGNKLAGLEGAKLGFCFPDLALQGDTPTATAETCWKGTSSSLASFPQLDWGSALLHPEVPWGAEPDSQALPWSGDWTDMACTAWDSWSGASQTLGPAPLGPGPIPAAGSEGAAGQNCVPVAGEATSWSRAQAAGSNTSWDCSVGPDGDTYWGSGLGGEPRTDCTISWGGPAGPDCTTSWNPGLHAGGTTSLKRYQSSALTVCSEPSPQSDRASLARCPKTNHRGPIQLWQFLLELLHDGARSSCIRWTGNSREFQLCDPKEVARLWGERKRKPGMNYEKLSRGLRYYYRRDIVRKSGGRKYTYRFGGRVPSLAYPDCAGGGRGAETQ
Procedure, shortened: as §1

[8] = target: T5, ELF3 (Homo sapiens, UniProt P78545 1-371); settings: protein: recombinant; tags: N-terminal GST; dsDNA, one strand shown
T5 sequence: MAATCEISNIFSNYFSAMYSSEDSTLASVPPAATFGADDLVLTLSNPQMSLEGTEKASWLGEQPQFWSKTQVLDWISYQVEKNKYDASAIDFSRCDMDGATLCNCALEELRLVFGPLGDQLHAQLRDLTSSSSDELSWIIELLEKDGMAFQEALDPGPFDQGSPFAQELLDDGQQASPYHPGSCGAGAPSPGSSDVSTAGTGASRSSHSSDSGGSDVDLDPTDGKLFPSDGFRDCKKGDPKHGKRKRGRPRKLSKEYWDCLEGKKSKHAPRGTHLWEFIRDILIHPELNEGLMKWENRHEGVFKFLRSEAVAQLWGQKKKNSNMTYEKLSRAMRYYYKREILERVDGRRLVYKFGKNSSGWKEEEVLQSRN
Procedure, shortened: as §1

[9] = target: CRX (Homo sapiens, UniProt O43186 1-299); settings: protein: recombinant; tags: N-terminal GST; dsDNA, one strand shown
Procedure, shortened: as §1

[10] = target: ETV1 (Homo sapiens, UniProt P50549 1-477); settings: protein: recombinant; tags: N-terminal GST; dsDNA, one strand shown
Procedure, shortened: as §1

[11] = target: T6, ERF (Homo sapiens, UniProt P50548 1-548); settings: protein: recombinant; tags: N-terminal GST; dsDNA, one strand shown
T6 sequence: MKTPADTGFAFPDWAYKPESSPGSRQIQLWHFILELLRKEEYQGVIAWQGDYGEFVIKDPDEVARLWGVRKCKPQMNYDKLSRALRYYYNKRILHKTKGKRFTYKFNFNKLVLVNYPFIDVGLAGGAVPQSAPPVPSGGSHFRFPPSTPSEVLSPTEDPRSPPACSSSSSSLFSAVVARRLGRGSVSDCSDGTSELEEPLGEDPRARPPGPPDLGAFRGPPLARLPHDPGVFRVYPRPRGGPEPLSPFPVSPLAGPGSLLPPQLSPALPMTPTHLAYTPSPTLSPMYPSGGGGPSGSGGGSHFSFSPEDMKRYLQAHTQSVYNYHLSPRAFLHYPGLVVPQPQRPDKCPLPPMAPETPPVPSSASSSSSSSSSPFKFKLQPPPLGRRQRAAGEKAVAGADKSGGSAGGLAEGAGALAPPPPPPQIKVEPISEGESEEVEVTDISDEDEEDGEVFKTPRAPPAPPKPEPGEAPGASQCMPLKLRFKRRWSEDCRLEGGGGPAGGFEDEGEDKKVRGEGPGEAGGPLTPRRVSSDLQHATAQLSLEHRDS
Procedure, shortened: as §1

[12] = target: T7, ETV3L (Homo sapiens, UniProt Q6ZN32 1-361); settings: protein: recombinant; tags: N-terminal GST; dsDNA, one strand shown
T7 sequence: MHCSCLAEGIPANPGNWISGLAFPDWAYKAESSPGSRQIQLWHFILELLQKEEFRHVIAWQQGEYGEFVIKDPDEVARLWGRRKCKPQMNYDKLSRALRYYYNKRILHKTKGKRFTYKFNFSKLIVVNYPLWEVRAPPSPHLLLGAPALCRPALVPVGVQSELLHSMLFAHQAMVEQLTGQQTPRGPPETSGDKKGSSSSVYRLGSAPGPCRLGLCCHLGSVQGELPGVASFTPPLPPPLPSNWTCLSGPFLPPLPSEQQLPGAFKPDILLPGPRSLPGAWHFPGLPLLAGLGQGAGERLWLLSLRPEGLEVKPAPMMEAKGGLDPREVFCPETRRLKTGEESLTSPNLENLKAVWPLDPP
Procedure, shortened: as §1

[13] = target: T8, ETS2 (Homo sapiens, UniProt P15036 1-469); settings: protein: recombinant; tags: N-terminal GST; dsDNA, one strand shown
T8 sequence: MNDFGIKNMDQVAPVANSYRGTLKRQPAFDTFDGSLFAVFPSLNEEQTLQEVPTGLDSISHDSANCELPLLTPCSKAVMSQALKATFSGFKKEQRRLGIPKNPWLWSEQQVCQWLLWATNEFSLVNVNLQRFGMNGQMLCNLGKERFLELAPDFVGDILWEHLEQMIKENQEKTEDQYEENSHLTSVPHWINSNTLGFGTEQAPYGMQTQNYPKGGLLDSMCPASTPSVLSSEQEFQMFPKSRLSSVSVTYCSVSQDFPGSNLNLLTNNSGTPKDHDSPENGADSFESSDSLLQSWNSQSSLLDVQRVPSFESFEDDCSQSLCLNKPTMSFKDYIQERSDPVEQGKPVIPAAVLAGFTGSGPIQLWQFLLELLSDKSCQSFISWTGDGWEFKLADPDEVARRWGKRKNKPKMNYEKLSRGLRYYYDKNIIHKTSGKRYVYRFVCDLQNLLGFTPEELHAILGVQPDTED
Procedure, shortened: as §1

[14] = target: T9, SPDEF (Homo sapiens, UniProt O95238 1-335); settings: protein: recombinant; tags: N-terminal GST; dsDNA, one strand shown
T9 sequence: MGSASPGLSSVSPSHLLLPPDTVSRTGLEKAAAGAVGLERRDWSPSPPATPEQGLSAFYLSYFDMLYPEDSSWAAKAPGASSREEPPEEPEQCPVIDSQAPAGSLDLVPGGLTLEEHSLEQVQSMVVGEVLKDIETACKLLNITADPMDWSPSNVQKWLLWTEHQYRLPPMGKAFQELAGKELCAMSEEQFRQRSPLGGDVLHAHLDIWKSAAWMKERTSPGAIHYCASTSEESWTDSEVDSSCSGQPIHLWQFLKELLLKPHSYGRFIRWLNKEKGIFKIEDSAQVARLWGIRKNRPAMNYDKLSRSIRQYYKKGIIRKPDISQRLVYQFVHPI
Procedure, shortened: as §1

[15] = target: T10, ETV7 (Homo sapiens, UniProt Q9Y603 1-341); settings: protein: recombinant; tags: N-terminal GST; dsDNA, one strand shown
T10 sequence: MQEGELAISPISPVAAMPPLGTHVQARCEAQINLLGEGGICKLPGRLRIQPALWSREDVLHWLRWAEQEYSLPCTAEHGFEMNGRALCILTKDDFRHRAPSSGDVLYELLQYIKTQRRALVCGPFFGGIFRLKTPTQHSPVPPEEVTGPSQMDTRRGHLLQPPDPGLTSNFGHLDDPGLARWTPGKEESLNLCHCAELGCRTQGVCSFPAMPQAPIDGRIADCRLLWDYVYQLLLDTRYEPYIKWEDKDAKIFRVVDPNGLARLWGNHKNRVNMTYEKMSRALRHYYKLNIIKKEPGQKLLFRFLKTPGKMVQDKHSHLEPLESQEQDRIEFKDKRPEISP
Procedure, shortened: as §1

[16] = target: T11, ELF5 (Homo sapiens, UniProt Q9UKW6-2 1-255); settings: protein: recombinant; tags: N-terminal GST; dsDNA, one strand shown
T11 sequence: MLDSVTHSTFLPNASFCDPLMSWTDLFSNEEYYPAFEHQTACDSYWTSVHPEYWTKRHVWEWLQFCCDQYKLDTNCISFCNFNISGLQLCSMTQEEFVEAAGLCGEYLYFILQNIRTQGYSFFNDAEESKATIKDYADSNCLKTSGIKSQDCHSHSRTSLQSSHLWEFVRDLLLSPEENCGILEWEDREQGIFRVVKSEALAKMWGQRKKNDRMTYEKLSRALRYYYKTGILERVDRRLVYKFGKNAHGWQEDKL
Procedure, shortened: as §1

[17] = target: T12, ETV3 (Homo sapiens, UniProt P41162-2 1-143); settings: protein: recombinant; tags: N-terminal GST; dsDNA, one strand shown
T12 sequence: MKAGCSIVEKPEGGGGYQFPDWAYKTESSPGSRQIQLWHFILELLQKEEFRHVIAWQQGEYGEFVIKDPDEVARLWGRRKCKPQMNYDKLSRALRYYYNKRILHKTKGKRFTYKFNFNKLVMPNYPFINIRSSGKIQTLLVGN
Procedure, shortened: as §1

[18] = target: ETV6 (Homo sapiens, UniProt P41212 1-452); settings: protein: recombinant; tags: N-terminal GST; dsDNA, one strand shown
Procedure, shortened: as §1

Chain of CRX (O43186 whole entry): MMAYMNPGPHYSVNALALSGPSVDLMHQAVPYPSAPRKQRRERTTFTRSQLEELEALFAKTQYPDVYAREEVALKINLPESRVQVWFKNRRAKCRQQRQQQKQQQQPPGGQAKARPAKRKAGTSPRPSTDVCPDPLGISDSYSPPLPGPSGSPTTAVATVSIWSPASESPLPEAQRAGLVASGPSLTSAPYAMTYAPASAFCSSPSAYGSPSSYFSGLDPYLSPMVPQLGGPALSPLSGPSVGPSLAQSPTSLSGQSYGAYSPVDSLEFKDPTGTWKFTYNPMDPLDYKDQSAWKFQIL
Chain of HSF1 (Q00613 whole entry): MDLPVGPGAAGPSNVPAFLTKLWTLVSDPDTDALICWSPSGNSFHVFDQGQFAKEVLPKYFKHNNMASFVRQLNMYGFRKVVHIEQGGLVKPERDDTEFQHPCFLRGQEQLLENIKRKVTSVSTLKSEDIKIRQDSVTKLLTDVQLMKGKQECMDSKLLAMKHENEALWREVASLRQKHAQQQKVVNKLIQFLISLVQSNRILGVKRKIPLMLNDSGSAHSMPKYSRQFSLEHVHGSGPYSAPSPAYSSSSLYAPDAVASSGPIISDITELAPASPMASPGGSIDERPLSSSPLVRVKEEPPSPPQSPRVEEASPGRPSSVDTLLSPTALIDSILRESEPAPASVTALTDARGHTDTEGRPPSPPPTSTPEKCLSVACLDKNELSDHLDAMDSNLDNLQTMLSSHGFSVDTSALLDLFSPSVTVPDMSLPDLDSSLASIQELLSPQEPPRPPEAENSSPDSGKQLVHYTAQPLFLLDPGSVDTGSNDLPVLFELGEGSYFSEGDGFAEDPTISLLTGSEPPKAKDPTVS
Chain of ETV6 (P41212 whole entry): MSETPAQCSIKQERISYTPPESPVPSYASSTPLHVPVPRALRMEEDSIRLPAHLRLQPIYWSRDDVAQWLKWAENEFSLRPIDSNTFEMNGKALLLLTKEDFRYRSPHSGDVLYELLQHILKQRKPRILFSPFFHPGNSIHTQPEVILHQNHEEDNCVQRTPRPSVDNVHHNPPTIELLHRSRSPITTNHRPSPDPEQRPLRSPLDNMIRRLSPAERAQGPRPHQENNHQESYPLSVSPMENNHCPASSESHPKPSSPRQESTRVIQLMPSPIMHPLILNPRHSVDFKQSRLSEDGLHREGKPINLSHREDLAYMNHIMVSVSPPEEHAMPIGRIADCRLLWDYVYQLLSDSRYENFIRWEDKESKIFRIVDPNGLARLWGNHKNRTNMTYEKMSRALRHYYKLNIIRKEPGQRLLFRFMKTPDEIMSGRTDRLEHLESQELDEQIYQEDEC
Chain of ETV1 (P50549 whole entry): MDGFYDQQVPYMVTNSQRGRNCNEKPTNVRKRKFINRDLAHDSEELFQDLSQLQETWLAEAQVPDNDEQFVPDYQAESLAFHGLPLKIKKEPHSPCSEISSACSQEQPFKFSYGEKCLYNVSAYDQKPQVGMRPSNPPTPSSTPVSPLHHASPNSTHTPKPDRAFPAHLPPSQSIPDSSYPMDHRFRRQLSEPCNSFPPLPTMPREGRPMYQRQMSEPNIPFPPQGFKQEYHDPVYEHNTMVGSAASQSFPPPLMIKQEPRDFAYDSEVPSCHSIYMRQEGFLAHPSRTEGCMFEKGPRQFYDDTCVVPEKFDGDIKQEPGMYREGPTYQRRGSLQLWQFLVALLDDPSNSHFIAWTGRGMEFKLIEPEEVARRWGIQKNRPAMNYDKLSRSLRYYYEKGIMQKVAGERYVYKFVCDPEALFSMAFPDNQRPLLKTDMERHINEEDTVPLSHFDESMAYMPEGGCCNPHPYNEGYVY
Chain of ELF4 (Q99607 whole entry): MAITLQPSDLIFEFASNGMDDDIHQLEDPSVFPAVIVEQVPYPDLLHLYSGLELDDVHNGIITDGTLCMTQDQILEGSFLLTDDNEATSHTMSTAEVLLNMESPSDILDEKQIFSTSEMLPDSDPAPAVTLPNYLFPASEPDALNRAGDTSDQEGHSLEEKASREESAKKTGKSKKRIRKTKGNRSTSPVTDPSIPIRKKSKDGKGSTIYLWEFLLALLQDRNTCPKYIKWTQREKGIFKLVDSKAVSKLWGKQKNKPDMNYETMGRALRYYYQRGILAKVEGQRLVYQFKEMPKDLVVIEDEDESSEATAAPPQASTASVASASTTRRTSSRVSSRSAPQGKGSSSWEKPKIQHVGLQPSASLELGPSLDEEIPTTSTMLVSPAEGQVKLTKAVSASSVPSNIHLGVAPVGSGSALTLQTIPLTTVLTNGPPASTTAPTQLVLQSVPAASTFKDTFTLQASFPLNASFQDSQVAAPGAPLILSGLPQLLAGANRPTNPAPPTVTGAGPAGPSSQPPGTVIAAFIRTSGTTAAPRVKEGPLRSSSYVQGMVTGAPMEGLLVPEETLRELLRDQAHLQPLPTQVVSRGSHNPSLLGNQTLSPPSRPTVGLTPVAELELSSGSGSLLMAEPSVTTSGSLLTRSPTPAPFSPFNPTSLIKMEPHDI
Chain of ETV5 (P41161 whole entry): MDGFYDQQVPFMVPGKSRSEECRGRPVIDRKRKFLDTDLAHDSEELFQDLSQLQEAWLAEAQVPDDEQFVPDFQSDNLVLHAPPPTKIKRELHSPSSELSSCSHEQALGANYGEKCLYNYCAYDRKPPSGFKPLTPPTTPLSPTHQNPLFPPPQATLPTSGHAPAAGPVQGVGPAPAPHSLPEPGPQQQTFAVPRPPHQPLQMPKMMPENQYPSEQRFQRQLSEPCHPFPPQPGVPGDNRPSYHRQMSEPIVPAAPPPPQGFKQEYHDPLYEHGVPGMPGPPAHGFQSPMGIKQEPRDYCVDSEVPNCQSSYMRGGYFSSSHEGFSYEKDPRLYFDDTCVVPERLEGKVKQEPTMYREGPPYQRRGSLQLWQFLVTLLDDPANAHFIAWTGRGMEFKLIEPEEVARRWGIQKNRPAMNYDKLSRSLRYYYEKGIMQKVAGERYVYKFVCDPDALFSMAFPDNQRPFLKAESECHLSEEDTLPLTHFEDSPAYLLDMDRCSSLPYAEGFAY

Sequence	binding signal [1]	binding signal [2]	binding signal [3]	binding signal [4]	binding signal [5]	binding signal [6]	binding signal [7]	binding signal [8]	binding signal [9]	binding signal [10]	binding signal [11]	binding signal [12]	binding signal [13]	binding signal [14]	binding signal [15]	binding signal [16]	binding signal [17]	binding signal [18]
GACTCT	1.32 fold enrichment (6-mer frequency, TF over GST control)	1.26 fold enrichment (6-mer frequency, TF over GST control)	1.26 fold enrichment (6-mer frequency, TF over GST control)	1.55 fold enrichment (6-mer frequency, TF over GST control)	1.29 fold enrichment (6-mer frequency, TF over GST control)	1.28 fold enrichment (6-mer frequency, TF over GST control)	1.26 fold enrichment (6-mer frequency, TF over GST control)	1.28 fold enrichment (6-mer frequency, TF over GST control)	1.13 fold enrichment (6-mer frequency, TF over GST control)	1.32 fold enrichment (6-mer frequency, TF over GST control)	1.58 fold enrichment (6-mer frequency, TF over GST control)	1.32 fold enrichment (6-mer frequency, TF over GST control)	1.36 fold enrichment (6-mer frequency, TF over GST control)	1.21 fold enrichment (6-mer frequency, TF over GST control)	1.23 fold enrichment (6-mer frequency, TF over GST control)	1.22 fold enrichment (6-mer frequency, TF over GST control)	1.22 fold enrichment (6-mer frequency, TF over GST control)	1.16 fold enrichment (6-mer frequency, TF over GST control)
TATCTT	1.33 fold enrichment (6-mer frequency, TF over GST control)	1.22 fold enrichment (6-mer frequency, TF over GST control)	1.48 fold enrichment (6-mer frequency, TF over GST control)	1.27 fold enrichment (6-mer frequency, TF over GST control)	1.24 fold enrichment (6-mer frequency, TF over GST control)	1.38 fold enrichment (6-mer frequency, TF over GST control)	1.53 fold enrichment (6-mer frequency, TF over GST control)	1.34 fold enrichment (6-mer frequency, TF over GST control)	1.91 fold enrichment (6-mer frequency, TF over GST control)	1.22 fold enrichment (6-mer frequency, TF over GST control)	1.32 fold enrichment (6-mer frequency, TF over GST control)	1.41 fold enrichment (6-mer frequency, TF over GST control)	1.29 fold enrichment (6-mer frequency, TF over GST control)	1.32 fold enrichment (6-mer frequency, TF over GST control)	1.22 fold enrichment (6-mer frequency, TF over GST control)	1.4 fold enrichment (6-mer frequency, TF over GST control)	1.25 fold enrichment (6-mer frequency, TF over GST control)	1.18 fold enrichment (6-mer frequency, TF over GST control)
